# Only a selection was taken, and hits are over-represented in it overall.
# RXFP1 antagonist: RXFP1 (human) relaxin receptor antagonism | Q9HBX9 | HEK293-RXFP1, relaxin-stimulated cAMP HTRF, 30 min; active compounds read low | activity change, negative = inhibition, % at 57.5 µM | 350,000 compounds, 0.59% hits | AID 1259400;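 active = activity change of -60% or lower, but not beyond a set lower limit; inconclusive = change between -60% and -40%, or beyond the set limit; inactive = change above -40%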; note: % is set by controls: 0 for no effect and ±100 for the full control effect
# Target sequence (Q9HBX9 whole entry, looked up): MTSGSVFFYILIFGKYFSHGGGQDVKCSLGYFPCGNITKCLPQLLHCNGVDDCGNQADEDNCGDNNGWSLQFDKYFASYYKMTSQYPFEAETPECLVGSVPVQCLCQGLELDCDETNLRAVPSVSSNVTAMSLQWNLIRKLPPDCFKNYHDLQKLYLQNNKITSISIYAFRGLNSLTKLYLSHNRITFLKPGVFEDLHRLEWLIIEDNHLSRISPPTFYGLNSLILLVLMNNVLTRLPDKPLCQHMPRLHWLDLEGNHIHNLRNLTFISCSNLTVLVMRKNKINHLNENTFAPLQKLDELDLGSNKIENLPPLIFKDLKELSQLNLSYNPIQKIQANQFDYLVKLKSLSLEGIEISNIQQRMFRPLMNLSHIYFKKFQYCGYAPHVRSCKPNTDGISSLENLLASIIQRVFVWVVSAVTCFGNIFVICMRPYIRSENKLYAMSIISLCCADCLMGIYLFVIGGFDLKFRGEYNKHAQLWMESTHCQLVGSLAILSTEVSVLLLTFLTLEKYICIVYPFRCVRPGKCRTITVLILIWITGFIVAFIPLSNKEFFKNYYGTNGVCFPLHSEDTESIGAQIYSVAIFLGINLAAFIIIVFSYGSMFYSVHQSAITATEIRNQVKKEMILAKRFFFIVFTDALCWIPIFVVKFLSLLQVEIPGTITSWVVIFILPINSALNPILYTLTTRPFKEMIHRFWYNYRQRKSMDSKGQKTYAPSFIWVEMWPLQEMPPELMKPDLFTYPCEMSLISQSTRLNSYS
# HEK293 tox: cytotoxic in the GLP-1 receptor inverse agonist counter-screen. HEK293 cAMP-luciferase reporter cells, luminescence, 24 h. Potency, µM (doses to about 38.3 µM), inactives show at the highest dose activity change, negative = inhibition, most hits filed as inhibitors. 410,000 compounds, 0.13% hits. AID 624418;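 note: loss of luciferase light is scored as toxicity; potency is the fitted concentration of half-maximal effect; % is set by controls: 0 for no effect and ±100 for the full control effect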
#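 To flag toxic compounds, the library was rerun on cells for 24 hr at 37 deg C and 5% CO2. Viability-linked luminescence was captured 12 min after adding luciferase detection reagent.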
# PTHR1 ag: agonists of human PTHR1 parathyroid hormone receptor; AID 743266; HEK293 GP2 PTHR1 cells, GloSensor cAMP luminescence, 1 h; Q03431; 410,000 compounds, 0.075% hits; Potency, µM (titrated, usually from 115 µM), for the others: at the top dose activation, actives largely listed as activators; note: potency is the fitted concentration of half-maximal effect; nearly all actives have a fitted effect of over 55% in size
#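 HEK-293-derived GP2 cells expressing PTHR1 and a GloSensor cAMP reporter, 3,000/well, plated overnight, given luciferin plus IBMX (each 0.5 mM as added) for 1 h at 37 °C, then compound for 1 h at 37 °C. Luminescence was read after 15 min at room temperature.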
# NPSR antag: neuropeptide S receptor (human) antagonism, cAMP. Q6W5P4. CHO-NPSR cells, cAMP TR-FRET, antagonist mode. Potency, µM (series often up to 38.3 µM), for the others: at the highest dose activity change, negative = inhibition, actives largely listed as inhibitors. 220,000 compounds, 1% hits. AID 1461; note: potency is the fitted concentration of half-maximal effect; % is set by controls: 0 for no effect and ±100 for the full control effect; nearly all actives have a fitted effect of over 50% in size
# RXFP1 ag: RXFP1 (human) receptor agonism; Q9HBX9; Potency, µM (highest dose often 57.5 µM), inactives show at the top dose activation, most hits filed as activators; HEK293T-RXFP1 cAMP TR-FRET, 30 min; response scale: percent of porcine relaxin response, buffer zero; AID 2676; 370,000 compounds, 0.3% hits; note: potency is the fitted concentration of half-maximal effect; % is set by controls: 0 for no effect and ±100 for the full control effect; nearly all actives have a fitted effect of over 60% in size
#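 Agonist response is measured as cAMP accumulation in an RXFP1-transfected HEK293T line under PDE4 inhibition. Values are scaled between buffer-only and 29 nM porcine relaxin, and EC50s come from standard Hill equation fits.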
# TSHR antagonist: antagonists of human thyroid stimulating hormone receptor; P16473; TSHR-expressing cells, TSH-stimulated cAMP HTRF, 2 h; active compounds read low; activity change, negative = inhibition, % at 11.5 µM; 330,000 compounds, 0.2% hits; AID 504810;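 active = activity change below a set negative limit, meaning inhibition stronger than a set level, cut at about -70% in these data; inconclusive = activity change between two set negative limits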; note: % is set by controls: 0 for no effect and ±100 for the full control effect
#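 TSHR-expressing cells were treated with compounds, then stimulated with TSH at EC80 (4nM final) for 2 hours at 37 deg C. Cellular cAMP was measured by HTRF competition between lysate cAMP and cAMP-d2 for a cryptate-labelled anti-cAMP antibody.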
# The depositor's hits bear a star; i = inactive; ? = inconclusive; nt = not tested or not shown; [ ] = another dose, or the depositor's remark. Unless noted, calls come from the whole dose curve; as a rule, active = well fitted curve in the direction sought with a large enough effect; inconclusive = small, poorly fitted or top-dose-only effect, or another doubt; inactive = no such curve, though single readings can be large; an effect the other way counts as inactive or inconclusive.
SMILES,RXFP1 antagonist,HEK293 tox,PTHR1 ag,NPSR antag,RXFP1 ag,TSHR antagonist
CC12CCC(=O)N1C(C(=O)Nc1nc3ccc(S(C)(=O)=O)cc3s1)CS2 (stereo not drawn),-3,-4%,i,nt,4%,-3
[O-][N+]1=c2ccc(Nc3ccccc3)cc2=NC12CCCCC2,-9,?,-25%,10µM*,-2%,-14
O=c1cc(-c2ccccc2)[nH]n1-c1nc2ccccc2[nH]1,-76*,-22%,-21%,-14%[46.1 µM],-2%,2
CSc1cccc(NC(=O)Cn2nnc(C(=O)NCCc3ccccc3)c2N)c1,-10,-12%,i,nt,2%,nt
CC(CCc1ccc2c(c1)OCO2)NN (stereo not drawn),-11,nt,nt,nt,nt,nt
Cc1ccc(-c2nnc(SCC(=O)NC3CCCC3)n2C)cc1,-1,-2%,i,nt,-1%,-94*
CCN(CC)c1ccc(C(=C2C=CC(=[N+](CC)CC)C=C2)c2ccc(N(CC)CC)cc2)cc1,?,?,-17%,nt,nt,nt
COc1cc(OC)cc(C2=NC3(CCC(C)CC3)NC2=S)c1 (stereo not drawn),-108*,-1%,-9%,-32%,1%,4
CN(C)[C@@H]1C(=O)C(C(=O)NCN2CCCC2)=C(O)[C@@]2(O)C(=O)C3=C(O)c4c(O)cccc4[C@@](C)(O)C3C[C@@H]12 (stereo partly drawn),12,nt,nt,nt,nt,nt
Cc1cccc2c1NC(=O)/C2=C\C(=O)c1cccs1,-92*,?,-27%,-23%[46.1 µM],1%,-13
CCn1nc(C(=O)Nc2nc(-c3ccccn3)cs2)c2ccccc2c1=O,-6,?,-16%,nt,3%,-26
COc1cc(Nc2c(C#N)cnc3cc(OCCCN4CCN(C)CC4)c(OC)cc23)c(Cl)cc1Cl,-13,nt,nt,nt,nt,nt
O=C1/C(=C\c2ccc(Cl)c(Cl)c2)CN(C(=O)CCN2CCOCC2)C/C1=C/c1ccc(Cl)c(Cl)c1,-36,2.8µM*,-42%,nt,nt,nt
Cn1c(=O)c2sccc2n2c(CCCC(=O)NC3CCCCC3)nnc12,15,-6%,26%,nt,?,nt
Cc1cc(C(F)(F)F)n2[nH]c(=O)c(N=Nc3ccccc3)c2n1,7,?,18µM*,-7%,1%,-12
O=C1c2ccccc2-c2onc3ccc(N4CCCC4)c1c23,-18,?,-23%,13µM*,-5%,-18
CCOC(=O)C1(Cc2ccccc2C(F)(F)F)CCN(C2CCC2)CC1,-3,8%,-7%,-19%,0%,3
CC(C)(C)OC(=O)NCCCC[C@H](NC(=O)c1nc[nH]c1C(=O)N[C@@H](CCCCNC(=O)OC(C)(C)C)C(=O)OC(C)(C)C)C(=O)OC(C)(C)C,nt,-3%,i,-37%,-3%,0
CCOC(=O)c1c(-c2ccccc2)cn2ccccc12,-8,11%,-64%,15%[46.1 µM],2%,-22
CCOC(=O)c1cc(-c2ccccc2)n(-c2cccc(C(=O)N(C)c3ccc(C)cc3)c2)c1C,-63*,-6%,i,nt,-1%,nt
CCOC(=O)CCCCC(=O)c1[nH]c(=O)[nH]c1CSc1nc(C)cc(C)n1,-2,-21%,-6%,-9%[46.1 µM],5%,-4
Cc1nnc2n(-c3ccccc3)c(=O)c3c4c(sc3n12)COC(C(C)C)C4 (stereo not drawn),-11,-4%,i,-11%[46.1 µM],3%,0
COc1cc(C(=O)NCCNC(=O)c2cnccn2)cc(OC)c1OC,11,?,i,nt,1%,-82*
CC(=O)N(CCC(c1ccccc1)c1ccco1)Cc1cccs1 (stereo not drawn),-6,-5%,i,-29%[46.1 µM],-1%,-91*
O=c1cc(-c2c(O)c3ccccc3n(Cc3ccccc3)c2=O)[nH][nH]1,-84*,-3%,-17%,-1%,1%,-11
SMILES,RXFP1 antagonist,HEK293 tox,PTHR1 ag,NPSR antag,RXFP1 ag,TSHR antagonist
CCN(CC)c1ccc(N=Cc2ccccc2[N+](=O)[O-])cc1,-68*,-2%[1.53 µM],-11%,-39%,-4%,-12
CCCN1C(=O)/C(=C/c2c(N3CCNC(=O)C3CC(=O)OCC)nc3c(C)cccn3c2=O)SC1=S (stereo not drawn),-3,-3%,-21%,13µM*,22%,-14
O=C(NC1CCCC1)c1cc(COc2ccc3ncccc3c2)on1,6,-2%,-28%,-9%,1%,-18
Cc1cccc(NC(=O)c2cccc(NC(=O)Cc3cccs3)c2)c1,-107*,-17%,-8%,16%,0%,0
CCOC(=O)c1cnc2ccc(C)cc2c1Nc1ccc(N(CC)CC)cc1,-70*,?,?,nt,6%,nt
O=C(OCCc1cc2ccccc2c(=O)o1)c1ccccc1C(F)(F)F,nt,4%,-19%,nt,1%,-71*
CCOc1cccc2cc(S(=O)(=O)c3ccccc3F)c(=O)oc12,nt,14%,-18%,nt,-1%,nt
Cc1ccc(S(=O)(=O)/N=C(/Nc2ccc(F)cc2F)c2ccccc2)cc1,-65*,0%,-11%,nt,1%,-10
CN(C)/C=C(/C(=O)c1ccc(Cl)cc1)S(=O)(=O)c1ccc(Cl)cc1,8,4%,i,-4%[46.1 µM],-3%,-114*
Cc1ccc(NC(=O)Cn2nnc(C(=O)NCCc3ccccc3)c2N)c(C)c1,21,1%,-21%,nt,-1%,-107*
CN1C[C@@H]2C(c3ccc(Cl)nc3)C3(c4cccnc4)CC2(C3)[C@H]1c1ccccc1 (stereo partly drawn),nt,-7%,i,?,-1%,11
CCn1c(=O)c(C(=O)Nc2ccccc2)c(O)c2ccccc21,2,5%,-19%,nt,0%,-15
C[C@]1(Cn2ccnn2)[C@H](C(=O)O)N2C(=O)C[C@H]2S1(=O)=O,-5,nt,nt,nt,nt,nt
Cc1ccc(NC(=S)N=Nc2c(O)[nH]c3ccccc23)cc1,-24,4µM*,-4%,-46%,0%,7
O=P(CCCCCCCCCP(=O)(c1ccccc1)c1ccccc1)(c1ccccc1)c1ccccc1,-72*,?,-28%,13µM*,0%,11
Cc1ccc(C2=NOC(=O)/C2=C\C=C\c2ccccc2)cc1,-108*,15%[0.307 µM],-30%,10µM*,-2%,-15
COc1ccc(CCNC(=O)C(C)n2nc(C)n3c(cc4occc43)c2=O)cc1OC (stereo not drawn),22,-3%,-41%,nt,4%,0
CCOC(=O)N1CCc2c(sc(NC(=O)c3ccc(Cl)s3)c2C(N)=O)C1,nt,nt,nt,2.5µM*,6%,-47
O=C(c1ccc2c(c1)N(Cc1ccc(Cl)cc1)C(=O)c1ccccc1S2=O)N1CCOCC1 (stereo not drawn),nt,-3%,-89%,nt,-1%,nt
O=[N+]([O-])c1ccc2c(c1N1CCCCC1)=NC1(CCCCC1)[N+]=2[O-],-25,0%,-10%,?,-1%,-7

# High-throughput results (PubChem)
